Compounds with a hit are over-represented: about 3.3% of the library has one in this group of screens.
ABHD5 PLIN5 PPI: ABHD5-PLIN5 protein interaction inhibition; actives 0.78% (n = 360,000); inhibition, % at 4 µM; Split G. princeps luciferase complementation, luminescence, 4 h;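 active = inhibition above the mean inhibition across every tested compound plus 3 SD, cut at about 22% in these data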;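 note: 0% = DMSO only wells and the 100% control is not disclosed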
NOD2-RIPK2 inh: blocks binding of human NOD2 to RIPK2 | O43353 | actives 0.38% (n = 360,000) | AID 624267 | CHO BLA complementation NOD2-RIPK2, CCF4 ratio | inhibition, % at 4.98 µM; in the data active = inhibition above about 21%;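 note: 0% = vehicle only and 100% = reference blocker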
TLR4 MyD88 comp: blocks binding of human TLR4 to MyD88; HeLa CL3-4 TLR4/MyD88 BLA complementation, FRET ratio; actives 0.18% (n = 200,000); inhibition, % at 8.4 µM; O00206+Q99836; in the data active = inhibition above about 25%;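 note: 0% = vehicle and 100% = reference inhibitor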
PRMT1 inh: PRMT1 (human) inhibition, primary screen. Q99873. recombinant PRMT1, activity-based probe fluorescence polarization. inhibition, % at 2.79 µM. actives 1.3% (n = 370,000);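 active = inhibition above about 21% made by adding two undisclosed values, limit read from the data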
Target sequence (Q99873 whole entry, looked up): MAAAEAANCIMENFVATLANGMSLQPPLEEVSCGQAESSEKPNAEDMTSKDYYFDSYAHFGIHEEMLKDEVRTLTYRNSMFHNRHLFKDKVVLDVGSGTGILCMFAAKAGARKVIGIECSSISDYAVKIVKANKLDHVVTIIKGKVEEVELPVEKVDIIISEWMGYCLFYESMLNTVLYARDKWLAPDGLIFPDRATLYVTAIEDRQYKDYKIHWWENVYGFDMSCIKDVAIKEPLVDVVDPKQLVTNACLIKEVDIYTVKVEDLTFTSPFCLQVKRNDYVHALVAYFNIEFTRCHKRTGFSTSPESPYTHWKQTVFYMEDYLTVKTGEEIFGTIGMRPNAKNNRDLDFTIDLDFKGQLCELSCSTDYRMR
TLR9-MyD88 inh: inhibitors of human TLR9-MyD88 binding | CHO BLA complementation TLR9-MyD88, CCF4 FRET ratio | inhibition, % at 4.98 µM | actives 0.21% (n = 340,000);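 active = inhibition above the mean over all tested compounds plus 3 SD, cut at about 21% in these data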;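 note: 0% = DMSO only wells and 100% = clavulanate BLA inhibitor control wells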
rCAG RNA binder: binds r(CAG) RNA repeats; r(CAG) RNA repeat, TO-PRO-1 dye displacement fluorescence; inhibition, % at 3 µM; actives 1.3% (n = 370,000); AID 651821;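 active = inhibition above the plate cutoff, the mean of all test compounds on that plate plus 3 SD, cut at about 35% in these data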;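 note: 0% = DMSO alone and 100% = 100 µM mitoxantrone as full dye displacement; higher means more dye released from RNA so lower well fluorescence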
PRMT1 confirm: confirmation of human PRMT1 inhibitors | shares compounds with PRMT1 inh | recombinant His-PRMT1, activity-based probe fluorescence polarization | inhibition, % at 2.79 µM | actives 42% (n = 3,300) | AID 687036;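 active = mean inhibition across replicates above the hit cutoff derived for the earlier primary screen, cut at about 22% in these data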
* marks the source's active call; other numbers are inactive results; . = no result given.

SMILES	ABHD5 PLIN5 PPI	NOD2-RIPK2 inh	TLR4 MyD88 comp	PRMT1 inh	TLR9-MyD88 inh	rCAG RNA binder	PRMT1 confirm
O=C(NC1CCCCC1)C(CCc1ccccc1)n1c(=O)c(-c2ccccc2)nc2ccccc21 (stereo not given)	-5.6	-14.9	.	-1.4	.	5.8	.
O=Cc1cn(-c2ccccc2)nc1-c1ccccc1	3.1	2.1	.	-2.1	0.0	-4.3	.
Cc1nnc(NC(=O)CCSCCC(=O)Nc2nnc(C)s2)s1	-1.0	-10.5	0.1	28.5*	-5.9	10.4	29.8*
CC1CCN(C(=O)CSc2nnc(-c3ccccc3F)o2)CC1	4.4	-10.4	.	1.6	-0.2	-2.0	.
COc1ccc(-n2c(C)ccc2-c2ccccc2)cn1	1.1	3.6	.	56.0*	-2.8	-23.9	14.2
CCOc1cc(C=O)ccc1OCCn1c([N+](=O)[O-])cnc1C	-0.4	-0.9	.	-0.1	-8.7	2.9	.
CC(C)C(=O)N=C1NC(=O)CS1	-16.5	-1.1	2.5	55.3*	-7.0	-0.7	35.4*
CCOC(=O)c1cc2c(ccn2C)n1CC(=O)N(Cc1ccccc1)c1ccc(F)cc1	4.1	10.8	5.1	3.6	-6.5	-0.8	.
O=C1CSC(c2cn(-c3ccccc3)nc2-c2cc3ccccc3oc2=O)N1Cc1ccccc1 (stereo not given)	-0.9	-5.0	-2.4	1.6	6.2	8.1	.
COc1ccccc1/C=C1\SC(=S)N(CCC(=O)Nc2cccc(O)c2)C1=O	9.1	10.2	.	-1.4	11.8	16.1	.
CC(C)(C)[C@H]1CCC(=O)N([C@H](CSc2ccccc2)Cc2ccccc2)CC1	-8.0	-1.9	.	-3.0	-6.0	-3.1	.
C[C@H](CO)N1C[C@H](C)[C@H](CN(C)S(=O)(=O)c2cccc(F)c2)OCc2ccccc2-c2c(n(C)c3ccccc23)C1=O	4.6	-18.3	.	33.8*	-9.5	6.8	-0.6
COc1ccccc1N1CCN(C(=O)C(=O)c2cccc([N+](=O)[O-])c2)CC1	0.9	-6.9	.	1.0	.	1.5	.
CCOC(=O)C(CC)Sc1nc(-c2ccc(OC)cc2)nc2c1c(=O)n(C)c(=O)n2C (stereo not given)	.	.	-12.9	.	.	.	.
O=C(c1cc(N2C(=O)C3C4CCC(C4)C3C2=O)ccc1Cl)N1CCN(c2ccc(F)cc2)CC1 (stereo not given)	-4.6	-1.2	18.1	0.9	-2.2	-5.4	.
CCCC1C2CN(C(C)C)CC=C2C(C#N)=C(N)C1(C#N)C#N (stereo not given)	2.6	-21.5	-10.0	70.1*	-0.6	-31.0	22.1*
O=C1S/C(=C\c2cccs2)C(=O)N1c1ccc(O)cc1	-5.0	-13.4	.	1.9	-20.5	6.0	.
COc1ccccc1NC(=O)CN1CCN(CC(=O)Nc2ccc3c(c2)OCO3)CC1	5.2	-4.8	-0.6	0.7	1.4	-0.3	.
Cc1cccc(N2CCN(C(=O)c3ccc4ncsc4c3)CC2)c1C	3.4	-6.6	-1.6	37.9*	-1.6	-0.9	1.4
COc1ccccc1NC(=O)N1CCC(NC(=O)C(Cc2ccccc2F)NC(C)=O)CC1 (stereo not given)	5.8	-5.2	.	-2.4	-3.8	-1.5	.
Cc1cc2c(=O)n(Cc3ccco3)c(SCC(=O)NCc3ccco3)nc2s1	9.8	-8.0	-7.6	58.4*	-16.4	8.3	17.5
CN(C)CCC(=O)c1ccc2c(c1)OCO2	7.0	0.9	-5.6	35.8*	7.0	0.4	18.2
O=C(CC1C(=O)OCC2CCCCN21)Nc1ccccc1C(F)(F)F (stereo not given)	-1.3	-15.0	-4.4	47.6*	-2.4	-0.5	3.8
Cc1ccc(NC(=O)CSc2nc(O)c(Cc3ccccc3)c(=O)n2-c2ccccc2)cc1	-7.5	-12.4	-12.0	32.7*	1.5	33.9	28.9*
CCc1[nH]c(=O)[nH]c1C(C)S(=O)(=O)c1ccc(C)cc1 (stereo not given)	22.0	-15.3	-5.1	42.7*	-3.5	2.0	33.8*
SMILES	ABHD5 PLIN5 PPI	NOD2-RIPK2 inh	TLR4 MyD88 comp	PRMT1 inh	TLR9-MyD88 inh	rCAG RNA binder	PRMT1 confirm
Cc1ccc(N2C(=O)C3C4C=CC(CNC(=S)N5CCN(c6ccccc6)CC5)(O4)C3C2=O)cc1 (stereo not given)	2.2	6.9	-8.3	43.5*	8.5	3.2	43.6*
COc1ccccc1/C=C/C(=O)N1CCN(S(=O)(=O)c2cccs2)CC1	-0.6	2.8	.	1.7	2.6	-2.4	.
Cc1ccc(-c2nc3ncccn3c2Nc2ccccc2C)o1	6.6	5.3	21.2	42.1*	-0.2	-2.5	12.7
COC(=O)C1=CO[C@@H](O[C@@H]2O[C@H](CO)[C@@H](O)[C@H](O)[C@H]2O)C2C1CC(O)O[C@H]2C (stereo not given in full)	8.1	-0.3	.	-1.9	-1.5	-0.8	.
Cc1cc(-n2c(C)cc(C(=O)CSc3ccccn3)c2C)no1	1.2	-15.0	.	26.2*	-5.6	5.4	17.8
Cc1ccc(-c2csc(NS(=O)(=O)c3cccc(F)c3)n2)o1	20.6	-15.6	.	53.5*	-16.7	71.1*	21.0
Oc1cc2ccccc2cc1-c1n[nH]c(=S)o1	-8.0	-11.3	0.2	25.6*	-2.1	23.4	35.8*
CCCN(C(=O)COC(=O)CNC(=O)c1ccc2ccccc2c1)c1c(N)n(Cc2ccccc2)c(=O)[nH]c1=O	-8.6	-4.6	.	-2.1	7.1	7.0	.
CCOc1ccccc1NC(=O)/C=C/C(N)=O	12.6	-8.5	-3.2	61.4*	-7.0	-1.7	46.9*
O=C(NCCc1ccccc1)OCc1cn(Cc2cc(F)cc(F)c2)nn1	.	.	.	-1.4	.	1.8	.
Cc1nc2ccc(NC(=O)c3cccc(C(F)(F)F)c3)cc2o1	-1.4	-20.1	0.6	3.1	-4.5	3.9	.
N#CC1=C2SCN(Cc3ccco3)CN2C(=O)CC1c1ccc(Cl)cc1 (stereo not given)	-0.8	-4.6	-0.9	32.4*	-6.4	23.8	12.8
Cc1ccc(S(=O)(=O)NC(=O)C2(C)CCN2C(=O)Cc2ccc(Cl)cc2Cl)cc1 (stereo not given)	2.3	-4.3	.	2.8	.	22.5	.
COC(=O)[C@@]1(Sc2ccc(C)cc2)CC(=O)N(C(=O)c2ccccc2)[C@@H]1c1ccccc1	2.9	-7.7	.	67.8*	.	4.9	77.3*
COc1ccc(N=Nc2nc3cc(Br)c(Br)cc3n2C)c(OC)c1	2.6	-7.7	1.0	69.1*	-1.7	-136.8	49.1*
Cn1cc(P(=O)(N2CCOCC2)N2CCOCC2)cc1P(=S)(N1CCOCC1)N1CCOCC1	-13.2	6.1	-2.4	30.5*	4.0	0.9	40.1*
COc1ccc(N2C(=O)CC(NCc3cccs3)C2=O)cc1 (stereo not given)	7.0	2.2	-6.8	50.6*	2.0	1.6	0.1
NNC(=O)c1cc2sccc2s1	1.6	8.7	.	-4.6	5.6	9.6	.
COc1cccc(C=C2SC(=S)NC2=O)c1	-10.4	4.9	.	3.1	-8.9	5.9	.
